# D2 ag-1 – human D2 receptor agonism in beta-arrestin assay. DiscoveRx PathHunter D2 beta-arrestin, luminescence, 90 min; 100% = 57 uM dopamine signal. hit rate 0.084% among 360,000. activation, % (test concentration not listed); in the data active = activation above about 40%; inconclusive = between about 15% and that limit
# Target sequence (P14416 whole entry, looked up): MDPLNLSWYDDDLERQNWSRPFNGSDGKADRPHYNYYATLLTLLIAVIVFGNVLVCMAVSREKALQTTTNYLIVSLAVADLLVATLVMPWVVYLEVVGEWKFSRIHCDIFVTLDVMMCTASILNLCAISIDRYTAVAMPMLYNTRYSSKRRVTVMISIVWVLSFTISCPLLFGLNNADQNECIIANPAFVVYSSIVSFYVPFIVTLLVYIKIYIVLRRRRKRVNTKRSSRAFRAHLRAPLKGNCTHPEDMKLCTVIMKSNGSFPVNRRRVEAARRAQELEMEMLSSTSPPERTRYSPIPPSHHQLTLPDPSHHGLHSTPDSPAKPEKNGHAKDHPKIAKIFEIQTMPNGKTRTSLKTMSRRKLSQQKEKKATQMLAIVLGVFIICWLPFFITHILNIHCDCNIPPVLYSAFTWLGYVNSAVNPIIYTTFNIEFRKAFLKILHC
#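 DiscoveRx PathHunter D2 beta-arrestin cells (2,100/well) attached overnight, then compound-stimulated 90 min at 37 C in HBSS/10 mM HEPES/0.1% Tween-20 buffer; beta-galactosidase complementation read by luminescence after 1 h at ambient temperature. Dopamine 57 uM final (EC100) as control.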
# D2 PAM-1 – positively modulates the human D2 dopamine receptor allosterically. potentiation, % at 10 µM. hit rate 0.34% among 340,000. P14416. HEK293 T-REx D2, calcium flux, EC20 dopamine potentiation;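 active = potentiation over 3 SD above the plate norm, cut at about 30% in these data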; also: 0% is about no effect
#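 Potentiation of an EC20 dopamine calcium response measured kinetically over 180 s, after a preceding 180 s compound-only read flagging agonists. Cells: inducible Hek293 Trex D2 line, 4000/well, cultured overnight at 30 C before dye loading.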
# D2 ag-2 – D2 dopamine receptor (human) agonism; P14416; HEK293 T-REx D2 cells, calcium flux agonist mode; activation, % at 2 µM; hit rate 0.53% among 340,000; AID 485358;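 active = activation over 3 SD above normal in the single-dose calcium agonist read, cut at about 30% in these data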; also: 0% is about no effect
#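 Tetracycline-induced HEK293 T-REx cells with force-coupled D2 receptor, plated overnight at 30 C, loaded with no-wash calcium dye. After a 10 s baseline, compound was pin-added and calcium flux read kinetically for 180 s; calcium rises flagged agonists.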
# D2 antag – antagonizes the human D2 dopamine receptor; AID 485344; inhibition, % at 10 µM; hit rate 2% among 340,000; HEK293 TREx D2 cells, calcium flux, dopamine EC80; P14416; in the data active = inhibition above about 30%; inactive = below that, where a call was filed; also: 0% is about no effect
#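 Compounds are added to dye-loaded, induced HEK293 T-REx cells coupled to calcium release via D2; after a 3 min kinetic read an EC80 dopamine stimulus is given and fluorescence is recorded for 3 more min.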
# D2 PAM-2 – potentiates the human D2 dopamine receptor allosterically; DiscoveRx D2 beta-arrestin cells, luminescence, 90 min; 100% = 57 uM dopamine signal; hit rate 0.23% among 360,000; potentiation, % (concentration not given with the values); P14416; in the data active = potentiation above about 50%; inconclusive = mostly about 30% to 49%
#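 PathHunter D2 cells, attached overnight at 37 deg C, received compound in DMSO plus dopamine at EC20 (50 nM final) for 90 min at 37 deg C. Beta-arrestin recruitment was read as luminescence after 1 h with detection reagent at ambient temperature.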
# D3 arrestin ag – confirmation of human D3 dopamine receptor agonists, beta-arrestin; AID 720506; Potency, µM (titrated, usually from 76.9 µM), without a hit: at the top dose activation, usual class: activators; shares compounds with D2 ag-2; hit rate 4% among 2,300; DiscoveRx D3 beta-arrestin cells, luminescence, 90 min;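 also: potency is read from the fitted curve at half-maximal effect; 100% = dopamine control response; nearly all actives have a fitted effect of over 70% in size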
# D2 ag-3 – D2 receptor agonism, beta-arrestin counterscreen | Potency, µM (top dose mostly 76.9 µM), without a hit: top-dose activation, most hits filed as activators | AID 720507 | hit rate 5.9% among 2,300 | DiscoveRx PathHunter D2 beta-arrestin, luminescence, 90 min; response scale: percent relative to full dopamine signal | shares compounds with D2 ag-2; also: potency is read from the fitted curve at half-maximal effect; % of control where 0% means no effect; nearly all actives have a fitted effect of over 70% in size
# Active calls of the source: *; ? = inconclusive; nt = no result shown. Hits are enriched below; roughly 2.4% of the tested compounds scored in any of these assays. Unless noted, calls follow the shape of the dose curve; as a rule, active = well fitted activation curve with a large enough effect; inconclusive = small, poorly fitted or top-dose-only effect; inactive = flat fitted curve, though single readings scatter.
SMILES,D2 ag-1,D2 PAM-1,D2 ag-2,D2 antag,D2 PAM-2,D3 arrestin ag,D2 ag-3
CCCN(CCC)CCCNC(=O)C1CCN(S(=O)(=O)CC)CC1,nt,15,0,nt,nt,nt,nt
CCc1ccc(/C=N/NC(=O)c2nnn(-c3nonc3N)c2C(C)C)cc1,1,10,26,18,-5,1%,1%
O=C(CSc1ccccc1)N1CCc2c([nH]c3ccccc23)C1c1ccc(Cl)cc1 (stereo not drawn),nt,7,3,nt,nt,nt,nt
Cc1ccc(C)c(N2N=C(C(=O)O)CCC2=O)c1,1,-8,0,6,-2,nt,nt
COC(=O)c1cc2oc3ccccc3c2n1CC(=O)Nc1ccc(C)c(F)c1,nt,-1,0,nt,nt,nt,nt
Cc1cc(-c2ccc(C)c(S(=O)(=O)NCCCN3CCN(c4ccccc4)CC3)c2)on1,11,-28,72*,73*,-8,?,?
COc1ccc(C2C=C(c3ccccc3)Nc3nnnn32)cc1 (stereo not drawn),1,4,nt,nt,-11,-6%,-3%
Cn1cc(CNCc2ccc(-n3cccn3)cc2)c(-c2ccccc2F)n1,?,-22,46*,44*,-10,27%,?
COc1cc(Br)cc(CN2CCN(c3ncccn3)CC2)c1O,52*,-18,76*,74*,81*,?,7.9µM*
Cc1ccc(N2CC(NC(=O)c3ccc(S(=O)(=O)N4CCCC4)cc3)CC2=O)cc1 (stereo not drawn),nt,11,0,nt,nt,nt,nt
Cc1ccc(CNC(=O)C(C)OC(=O)c2ccco2)cc1 (stereo not drawn),-2,2,0,6,-2,nt,nt
O=C(O)C1CC=CCC1C(=O)Nc1ccc(N2CCN(Cc3ccccc3)CC2)cc1 (stereo not drawn),1,-20,64*,-13,-14,1%,1%
Cc1cccc(NC(=O)c2nc[nH]c2C(=O)N(C)Cc2ccccc2)c1,-8,-21,-1,29,-19,0%,-4%
Cc1ccc(OCCN2CCN(C(=O)CCC(=O)Nc3nnc(C)s3)CC2)cc1,1,12,4,6,-16,?,1%
CCOC(=O)C1CCN(C(=O)c2ccc(NC(=O)c3nsc4ccccc34)cc2)CC1,nt,-9,-1,nt,nt,nt,nt
O=C(c1ccco1)N1CCC(N2CCN(c3ccccc3)CC2)CC1,1,-21,78*,61*,-10,?,29%
Cc1cccc(OCC(=O)Nc2ccc3c(c2)nc(CCN2CCN(c4ccccn4)CC2)n3C)c1,10,-5,0,31*,-20,28µM*,?
COC(=O)C1=CN(CC2CCCO2)C=C(C(=O)OC)C1c1cccc(O)c1 (stereo not drawn),-4,12,1,-14,-11,nt,nt
O=C(NNS(=O)(=O)c1ccccc1[N+](=O)[O-])c1cccc(Cl)c1,-1,-19,51*,-23,9,-4%,1%
O=C(CCCc1nc(-c2ccccc2)no1)Nc1cccnc1,1,nt,nt,nt,7,nt,nt
O=C(O)c1cc(NS(=O)(=O)c2ccc3ccccc3c2)ccc1O,-3,7,0,11,-22,nt,nt
COc1ccc(C2Nc3ccccc3NC3=C2C(=O)CC(C)(C)C3)cc1OC (stereo not drawn),8,-4,0,38*,-6,-1%,-1%
Cc1cccc(C(=O)NC(=S)NNC(=O)Cc2ccccc2)c1,-7,-3,37*,7,18,-9%,-9%
COc1ccc2oc(=O)cc(CN3CCN(C(=O)c4ccccc4F)CC3)c2c1,nt,-23,0,nt,nt,nt,nt
CCN(CC)CCN(C)C1CCC(c2ccccc2)CC1 (stereo not drawn),-2,-18,46*,-7,-16,-5%,3%
SMILES,D2 ag-1,D2 PAM-1,D2 ag-2,D2 antag,D2 PAM-2,D3 arrestin ag,D2 ag-3
N/C(=N\OC(=O)N1c2ccccc2Sc2ccccc21)c1ccccc1,5,2,-1,-2,5,nt,nt
O=C(N1CCN(c2ccccc2)CC1)C(F)(F)C(F)(F)F,0,-15,23,2,0,-12%,7%
CCOc1ccc(NC(=O)CC2C(=O)NCCN2C(=O)Nc2ccccc2)cc1 (stereo not drawn),-1,-15,3,13,-7,-4%,-5%
COc1ccc(OC)c(NC(=O)CN2CCCN(Cc3ccccc3Cl)S2(=O)=O)c1,nt,6,nt,nt,nt,nt,nt
Cc1ccc(CNC(=O)CCCn2c(=O)c3ccccc3n(Cc3ccccc3Cl)c2=O)cc1,nt,4,0,nt,nt,nt,nt
Cc1cc(=O)oc(C)c1C(=O)N1CCN(Cc2ccc3c(c2)OCO3)CC1,4,7,0,16,-10,2%,16%
CCOC(=O)N1CCC(NC(=O)c2ccc3c(c2)N(Cc2ccc(F)cc2)C(=O)c2ccccc2S3(=O)=O)CC1,nt,7,1,nt,nt,nt,nt
CC(OC(=O)c1ccc(-n2cnnn2)cc1)C(=O)Nc1ccccc1F (stereo not drawn),0,nt,nt,nt,-5,nt,nt
COc1ccc(C(=O)NCN2CCN(c3ccccc3)CC2)cc1OC,9,-20,64*,23,7,1%,22%
CN1CCc2c(sc(/N=C/c3c[nH]c4ccccc34)c2C(N)=O)C1,-4,-9,1,13,-17,nt,nt
OC(COCC1COc2ccccc2O1)CN1CCN(c2ccccc2)CC1 (stereo not drawn),?,-12,67*,60*,-7,?,?
Cc1ccc(NC(=S)NC(NC(=O)c2ccco2)C(Cl)(Cl)Cl)cc1 (stereo not drawn),0,-2,1,-3,-16,nt,nt
O=C(CNC(=O)c1ccccc1)NCC(=O)OCC(=O)c1ccc(F)cc1,-7,nt,nt,nt,7,-4%,-4%
CC[n+]1c(/C=C/C=C/N(C(C)=O)c2ccccc2)sc2cc(OC)ccc21,12,-14,73*,15,-30,21%,?
COc1ccccc1CNCC(=O)Nc1cc(S(=O)(=O)N2CCOCC2)ccc1Cl,7,-11,19,85*,-4,19%,?
COc1cccc(/C=C/C(=O)OCC(=O)NCCc2ccccc2)c1,-2,-20,46*,9,-3,-10%,-4%
O=C(O)c1ccc2c(c1)OCCOCCOCCOCCOCCO2,-2,-5,-1,-22,-7,nt,nt
CCCn1c(=O)c2sccc2n2c(CCCC(=O)N3CCN(c4ccccc4)CC3)nnc12,nt,0,-1,nt,nt,nt,nt
C[C@H]1[C@H](C)CC[C@]2(C)CC[C@]3(C)C(=CC(=O)C4[C@@]5(C)CC[C@H](O)C(C)(C)C5CC[C@]43C)[C@H]12 (stereo partly drawn),-4,0,0,21,0,-2%,-1%
COc1ccccc1CCNC(C)CCc1ccc(O)cc1 (stereo not drawn),0,-18,41*,3,-2,?,6%
